Measured values as given in PubChem BioAssay (NCATS).
Inconclusive results are not listed. Calls of active or inactive are those of the source. Unless noted, calls come from the whole dose curve; as a rule, active = well fitted curve in the direction sought with a large enough effect; inconclusive = small, poorly fitted or top-dose-only effect, or another doubt; inactive = no such curve, though single readings can be large; an effect the other way counts as inactive or inconclusive. Peptide text beside a SMILES is read from it.

Key:
[1] = target: Mitogen-activated protein kinase 10 (Mus musculus) (UniProt Q61831); assay: JNK3 AlphaScreen Assay (AID 530; active = well fitted curve in either direction with a large enough effect, not every such curve was filed as active;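 note: kinase came from lysate of stimulated human HepG2 cells; signal reports phosphorylation of biotinylated GST-cJun 1-79 at Ser73 with 10 µM ATP; % is set by controls: 0 for no effect and ±100 for the full control effect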)
Procedure, shortened: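 Activity was read by AlphaScreen after JNK3-containing HepG2 lysate (cytokine pre-activated) phosphorylated biotinylated GST-cJun with 10 uM ATP at room temperature. Phospho-Ser73 cJun antibody with Protein-A acceptor beads provided detection.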

[2] = qHTS Assay for Lipid Storage Modulators (AID 1519; calls by dose curve; for activity change, negative = inhibition: % is set by controls: 0 for no effect and ±100 for the full control effect); conditions: Drosophila S3 cells, BODIPY lipid droplet/cell ratio, laser cytometry, cells loaded with oleic acid; for activity change, negative = inhibition: at 57.5 µM (top of the series)
Procedure, shortened: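 Cells seeded at 5,000 per well were treated with compounds over a concentration series and loaded with oleic acid (400 uM, as added). Lipid droplet fluorescence (488 nm excitation, 500-530 nm channel) was read by laser-scanning cytometry and normalized to 20 uM Triacsin C.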

[3] = target: ATP-dependent 6-phosphofructokinase (Trypanosoma brucei brucei) (UniProt O15648); assay: qHTS Assay to Find Inhibitors of T. brucei phosphofructokinase: hit validation (AID 492961);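 note: luminescence reports ADP formed as PFK phosphorylates fructose-6-phosphate with ATP; % is set by controls: 0 for no effect and ±100 for the full control effect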
Procedure, shortened: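 Inhibition of parasite PFK is measured as reduced ADP formation, quantified via luciferase after ATP depletion. Assay used 0.1 mM ATP, 0.5 mM F6P, 1.25 nM enzyme, 45 min incubation.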

[4] = target: Ubiquitin carboxyl-terminal hydrolase 1 (Homo sapiens) (UniProt O94782); assay: Inhibitors of USP1/UAF1: Pilot qHTS (AID 504865);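 note: rhodamine fluorescence freed from ubiquitin-rhodamine substrate followed over time; top concentration of the series differs between compounds; % is set by controls: 0 for no effect and ±100 for the full control effect; nearly all actives have a fitted effect of over 35% in size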
Procedure, shortened: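 USP1/UAF1 complex (1nM) preincubated with compound 15 min at room temperature, then Ub-Rho substrate (150nM final) added. Fluorescence read kinetically at 480/540 nm, 6 reads every 60 seconds. Buffer: 50mM HEPES pH 7.8, 0.5mM EDTA, 0.1 mg/ml BSA, 1mM TCEP, 0.01% Tween-20.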

[5] = qHTS profiling for inhibitors of Plasmodium falciparum proliferation (AID 504749);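 note: 0% = DMSO vehicle and full inhibition = artemisinin control; nearly all actives have a fitted effect of over 60% in size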; conditions: P. falciparum in erythrocytes, SYBR Green DNA, 72 h, at 28.7 µM (top of the series)
Procedure, shortened: (§1)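 Each compound contacts P. falciparum-infected red blood cells for 72 h at 37 C; lysis buffer (Tris, EDTA, saponin, Triton X, SYBR Green I) is added and fluorescence measured next morning; values normalized to controls.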

[6] = test system: 3D7; assay: as above; conditions: P. falciparum in erythrocytes, SYBR Green DNA, 72 h; series mostly up to 12.8 µM
Procedure, shortened: as §1

[7] = test system: AS120; assay: as above; conditions: P. falciparum in erythrocytes, SYBR Green DNA, 72 h; series mostly up to 12.8 µM
Procedure, shortened: as §1

[8] = test system: C2A; assay: as above; conditions: P. falciparum in erythrocytes, SYBR Green DNA, 72 h; series mostly up to 12.8 µM
Procedure, shortened: as §1

[9] = test system: CP217; assay: as above; conditions: P. falciparum in erythrocytes, SYBR Green DNA, 72 h; series mostly up to 12.8 µM
Procedure, shortened: as §1

[10] = test system: CP237; assay: as above; conditions: P. falciparum in erythrocytes, SYBR Green DNA, 72 h; series mostly up to 12.8 µM
Procedure, shortened: as §1

[11] = test system: CP238; assay: as above; conditions: P. falciparum in erythrocytes, SYBR Green DNA, 72 h; series mostly up to 12.8 µM
Procedure, shortened: as §1

[12] = test system: CP252; assay: as above; conditions: P. falciparum in erythrocytes, SYBR Green DNA, 72 h; series mostly up to 12.8 µM
Procedure, shortened: as §1

[13] = test system: CP262; assay: as above; conditions: P. falciparum in erythrocytes, SYBR Green DNA, 72 h; series mostly up to 12.8 µM
Procedure, shortened: as §1

[14] = test system: CP269; assay: as above; conditions: P. falciparum in erythrocytes, SYBR Green DNA, 72 h; series mostly up to 12.8 µM
Procedure, shortened: as §1

[15] = test system: CP297; assay: as above; conditions: P. falciparum in erythrocytes, SYBR Green DNA, 72 h; series mostly up to 12.8 µM
Procedure, shortened: as §1

[16] = test system: ECU; assay: as above; conditions: P. falciparum in erythrocytes, SYBR Green DNA, 72 h; series mostly up to 12.8 µM
Procedure, shortened: as §1

[17] = test system: PAD; assay: as above; conditions: P. falciparum in erythrocytes, SYBR Green DNA, 72 h; series mostly up to 12.8 µM
Procedure, shortened: as §1

[18] = test system: SC27B; assay: as above; conditions: P. falciparum in erythrocytes, SYBR Green DNA, 72 h; series mostly up to 12.8 µM
Procedure, shortened: as §1

[19] = measured here: cell count channel max response
[20] = measured here: lipid channel max response

ATP-dependent 6-phosphofructokinase (Trypanosoma brucei brucei), sequence (O15648 whole entry, looked up): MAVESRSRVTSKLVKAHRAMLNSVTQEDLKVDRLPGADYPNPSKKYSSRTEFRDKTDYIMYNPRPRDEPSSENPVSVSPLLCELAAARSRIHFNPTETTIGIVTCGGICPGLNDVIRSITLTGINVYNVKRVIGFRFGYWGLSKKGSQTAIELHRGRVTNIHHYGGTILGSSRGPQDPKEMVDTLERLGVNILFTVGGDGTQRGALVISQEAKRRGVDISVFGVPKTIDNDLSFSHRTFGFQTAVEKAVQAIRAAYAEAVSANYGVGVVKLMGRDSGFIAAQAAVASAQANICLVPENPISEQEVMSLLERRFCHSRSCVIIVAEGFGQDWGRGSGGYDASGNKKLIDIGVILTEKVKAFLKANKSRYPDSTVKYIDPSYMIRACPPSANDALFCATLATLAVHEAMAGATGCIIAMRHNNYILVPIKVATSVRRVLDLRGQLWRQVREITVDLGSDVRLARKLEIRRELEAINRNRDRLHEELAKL
Ubiquitin carboxyl-terminal hydrolase 1 (Homo sapiens), sequence (O94782 whole entry, looked up): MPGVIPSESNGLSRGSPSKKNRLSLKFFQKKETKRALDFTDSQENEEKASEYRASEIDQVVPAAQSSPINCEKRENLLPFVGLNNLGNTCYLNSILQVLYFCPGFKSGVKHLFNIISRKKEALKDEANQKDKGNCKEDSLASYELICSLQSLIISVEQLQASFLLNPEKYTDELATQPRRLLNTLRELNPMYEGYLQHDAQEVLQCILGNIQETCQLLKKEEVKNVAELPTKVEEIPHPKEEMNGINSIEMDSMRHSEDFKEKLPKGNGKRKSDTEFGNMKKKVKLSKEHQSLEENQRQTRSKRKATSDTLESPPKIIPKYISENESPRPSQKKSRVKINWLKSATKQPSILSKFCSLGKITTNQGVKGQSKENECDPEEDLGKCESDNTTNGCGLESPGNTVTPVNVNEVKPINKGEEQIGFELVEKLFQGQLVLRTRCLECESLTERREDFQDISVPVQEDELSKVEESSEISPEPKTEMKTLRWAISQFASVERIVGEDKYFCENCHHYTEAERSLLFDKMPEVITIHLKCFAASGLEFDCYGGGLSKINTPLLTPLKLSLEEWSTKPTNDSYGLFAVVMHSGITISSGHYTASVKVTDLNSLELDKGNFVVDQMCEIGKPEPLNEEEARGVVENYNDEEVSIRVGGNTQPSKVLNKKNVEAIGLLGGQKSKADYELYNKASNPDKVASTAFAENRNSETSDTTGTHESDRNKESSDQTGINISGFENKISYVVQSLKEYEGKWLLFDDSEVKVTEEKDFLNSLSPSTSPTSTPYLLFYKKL

C[C@]1(c2ccccc2)OC(C(=O)O)=CC1=O
inactive: Potency [1] | activity change, negative = inhibition [2] -2% | outcome [3] | Potency [4] | activity, negative = inhibition ([5]; parasite line A) 4.24% | activity, negative = inhibition ([5]; parasite line B) 8.18% | Potency [6] | Potency [7] | Potency [8] | Potency [9] | Potency [10] | Potency [11] | Potency [12] | Potency [13] | Potency [14] | Potency [15] | Potency [16] | Potency [17] | Potency [18]
-4.61%: max response [2, 19]
-6.08%: max response [2, 20]

OCC1O[C@H](OC2C(CO)O[C@@](O)(CO)C2O)C(O)C(O)C1O (some centres undefined)
inactive: activity change, negative = inhibition [2] 5.94% | outcome [3] | Potency [4] | activity, negative = inhibition ([5]; parasite line A) 9.31% | activity, negative = inhibition ([5]; parasite line B) 4.3% | Potency [6] | Potency [7] | Potency [8] | Potency [9] | Potency [10] | Potency [11] | Potency [12] | Potency [13] | Potency [14] | Potency [15] | Potency [16] | Potency [17] | Potency [18]
14.3%: max response [2, 19]
24%: max response [2, 20]

NCC1CCC(N)C(O[C@@H]2C(O)[C@H](O[C@H]3OC(CO)C(O)C(N)C3O)[C@@H](N)C[C@H]2N)O1 (some centres undefined)
28.1%: max response [2, 19]
44.9%: max response [2, 20]
inactive: activity change, negative = inhibition [2] 9.66% | outcome [3] | Potency [4] | activity, negative = inhibition ([5]; parasite line A) 7.73% | activity, negative = inhibition ([5]; parasite line B) 10.2% | Potency [6] | Potency [7] | Potency [8] | Potency [9] | Potency [10] | Potency [11] | Potency [12] | Potency [13] | Potency [14] | Potency [15] | Potency [16] | Potency [17] | Potency [18]

Nc1nc2ncc(CNc3ccc(C(=O)NC(CCC(=O)O)C(=O)O)cc3)nc2c(=O)[nH]1 (centres undefined)
16.9%: max response [2, 19]
24.2%: max response [2, 20]
inactive: activity change, negative = inhibition [2] 5.18% | outcome [3] | Potency [4] | activity, negative = inhibition ([5]; parasite line A) 10.3% | activity, negative = inhibition ([5]; parasite line B) 16.6% | Potency [6] | Potency [7] | Potency [8] | Potency [9] | Potency [10] | Potency [11] | Potency [12] | Potency [13] | Potency [14] | Potency [15] | Potency [16] | Potency [17] | Potency [18]

CCCC(=O)O[C@]1(C(=O)CO)CCC2[C@@H]3CCC4=CC(=O)CC[C@]4(C)C3C(O)C[C@]21C (some centres undefined)
23.2%: max response [2, 20]
7.86%: max response [2, 19]
inactive: activity change, negative = inhibition [2] 9.93% | outcome [3] | Potency [4] | activity, negative = inhibition ([5]; parasite line A) 6.2% | activity, negative = inhibition ([5]; parasite line B) 17.5% | Potency [6] | Potency [7] | Potency [8] | Potency [9] | Potency [10] | Potency [11] | Potency [12] | Potency [13] | Potency [14] | Potency [15] | Potency [16] | Potency [17] | Potency [18]

COC(=O)C(Cc1ccccc1)NC(=O)C(N)CC(=O)O (stereo not drawn) (H-Asp-Phe-OMe; configuration not given here)
3.61%: max response [2, 20]
-5.71%: max response [2, 19]
inactive: activity change, negative = inhibition [2] 5.29% | outcome [3] | Potency [4] | activity, negative = inhibition ([5]; parasite line A) 0% | activity, negative = inhibition ([5]; parasite line B) 12.1% | Potency [6] | Potency [7] | Potency [8] | Potency [9] | Potency [10] | Potency [11] | Potency [12] | Potency [13] | Potency [14] | Potency [15] | Potency [16] | Potency [17] | Potency [18]

CNC1C(OC2C(O[C@@H]3C(O)C(O)[C@@H](N=C(N)N)C(O)C3N=C(N)N)OC(C)[C@@]2(O)CO)OC(CO)C(O)C1O (some centres undefined)
13.3%: max response [2, 19]
inactive: activity change, negative = inhibition [2] 8.79% | outcome [3] | Potency [4] | activity, negative = inhibition ([5]; parasite line A) 9.26% | activity, negative = inhibition ([5]; parasite line B) 13.4% | Potency [6] | Potency [7] | Potency [8] | Potency [9] | Potency [10] | Potency [11] | Potency [12] | Potency [13] | Potency [14] | Potency [16] | Potency [18]
25.4%: max response [2, 20]

OCC1OC([S-])[C@H](O)C(O)C1O.[Au+] (some centres undefined)
inactive: activity change, negative = inhibition [2] 9.01% | outcome [3] | Potency [4] | activity, negative = inhibition ([5]; parasite line A) -14% | activity, negative = inhibition ([5]; parasite line B) -7.29% | Potency [6] | Potency [7] | Potency [8] | Potency [9] | Potency [10] | Potency [11] | Potency [12] | Potency [13] | Potency [14] | Potency [15] | Potency [16] | Potency [17] | Potency [18]
19.8%: max response [2, 20]
5.52%: max response [2, 19]
